CBFb RUNX1 block: blocks binding between human CBF-beta and RUNX1; AID 1477; Potency, µM (top dose mostly 59.8 µM), usual class: inhibitors; AlphaScreen CBFb-His/RUNX1-biotin binding, biochemical; Q01196+Q13951; 230,000 tested, under 10 active; active means well fitted curve in the direction sought with a large enough effect; inconclusive means small, poorly fitted or top-dose-only effect, or another doubt; inactive means no such curve, though single readings can be large; an effect the other way counts as inactive or inconclusive
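Bead-based AlphaScreen assay; binding partners His-tagged CBF-beta and biotinylated RUNX1 at 30 nM each. Compound exposure 15 min after a 20-min protein preincubation; bead step 90 min; all steps at room temperature.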
HTT aggregate: reduces HttQ103-GFP aggregates in PC12 cells; PC12 HttQ103-GFP aggregates, Acumen cytometry, 40 h; hit rate 1.1% among 220,000; Potency, µM (titrated, usually from 46.1 µM), usual class: inhibitors; active means well fitted curve in the direction sought with a large enough effect; inconclusive means small, poorly fitted or top-dose-only effect, or another doubt; inactive means no such curve, though single readings can be large; an effect the other way counts as inactive or inconclusive; further: nearly all actives have a fitted effect of over 60% in size
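Using laser scanning cytometry, GFP-positive aggregates were counted after lysis of PC12 cells induced with 100 nM tebufenozide to express HTT exon 1 Q103–GFP. Compounds were tested in titration.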
HTT ATP protect: cytoprotection in Huntington HTT-Q103 PC12 cell model | AID 1471 | Potency, µM (highest dose often 56.4 µM), usual class: activators | PC12 HTT-Q103 induced, cytoprotection, ATP luminescence, 40 h | hit rate 0.14% among 230,000; active means well fitted curve in the direction sought with a large enough effect; inconclusive means small, poorly fitted or top-dose-only effect, or another doubt; inactive means no such curve, though single readings can be large; an effect the other way counts as inactive or inconclusive; further: nearly all actives have a fitted effect of over 45% in size
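Cells were plated at 1500 per well in phenol red-free DMEM with 5% equine and 5% calf serum. Tebufenozide (100 nM final) and compounds were added, then ATPlite reagent, and luminescence was read.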
HPGD inh: HPGD (human) dehydrogenase inhibition. Potency, µM, most hits filed as inhibitors. hit rate 4.3% among 150,000. AID 894. P15428. purified HPGD, NADH fluorescence kinetic, PGE2 substrate
Target sequence (P15428 whole entry, looked up): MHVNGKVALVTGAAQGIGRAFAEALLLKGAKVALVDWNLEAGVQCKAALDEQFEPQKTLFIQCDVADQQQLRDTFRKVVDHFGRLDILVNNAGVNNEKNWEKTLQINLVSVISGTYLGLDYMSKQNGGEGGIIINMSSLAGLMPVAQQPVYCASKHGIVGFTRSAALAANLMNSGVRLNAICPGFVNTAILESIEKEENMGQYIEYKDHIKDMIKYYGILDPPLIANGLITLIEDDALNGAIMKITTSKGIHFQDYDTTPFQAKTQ
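NADH formation kinetics: reaction with 30 uM PGE2 and 1 mM NAD+ (final), 20 nM enzyme, Tris-HCl pH 8 with Tween 20, after 15 min compound preincubation at room temperature. Fluorescence change, last versus first of five reads.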
KDM4E inh: inhibitors of human JMJD2E histone demethylase; hit rate 1.6% among 230,000; Potency, µM (top dose mostly 57.1 µM), usual class: inhibitors; AID 2147; JMJD2E catalytic domain, FDH-coupled NADH fluorescence (FDH is formaldehyde dehydrogenase); further: nearly all actives have a fitted effect of over 50% in size
Target sequence (B2RXH2 1-337 limits assumed): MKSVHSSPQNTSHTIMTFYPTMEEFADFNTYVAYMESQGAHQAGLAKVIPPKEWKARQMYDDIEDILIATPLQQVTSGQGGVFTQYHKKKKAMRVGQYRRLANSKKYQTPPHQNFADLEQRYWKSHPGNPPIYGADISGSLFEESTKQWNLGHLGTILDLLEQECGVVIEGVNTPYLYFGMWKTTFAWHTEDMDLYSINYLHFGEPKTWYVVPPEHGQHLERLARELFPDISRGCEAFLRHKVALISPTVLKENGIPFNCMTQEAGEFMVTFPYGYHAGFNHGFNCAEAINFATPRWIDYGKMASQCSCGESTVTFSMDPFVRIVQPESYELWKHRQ
ALDH1A1 inh: inhibitors of human aldehyde dehydrogenase 1A1; P00352; Purified ALDH1A1, NADH fluorescence, propionaldehyde substrate; Potency, µM (highest dose often 75.3 µM), most hits filed as inhibitors; hit rate 7.3% among 220,000
A number is an active result; 0 = inactive; ? = inconclusive; - = no result given; ! = repeats disagree; [ ] = remark or other dose. In the library only some 9.8% were active in any assay of this set; here they are far more common. Unless noted, the call rests on the fitted dose curve; in most records, active means well fitted inhibition curve with a large enough effect (not every such curve was filed as active); inconclusive means small, poorly fitted or top-dose-only effect, or another doubt; inactive means no such curve, though single readings can be large or run the other way.

SMILES	CBFb RUNX1 block	HTT aggregate	HTT ATP protect	HPGD inh	KDM4E inh	ALDH1A1 inh
Cc1cc(C)cc(NC(=O)CSc2ccc(-c3ccco3)nn2)c1	0	0	0[10 µM]	?	0	7.1µM
CCOC(=O)c1c(NC(=O)CSc2nnc(-c3ccco3)o2)sc(C(C)=O)c1C	0	0	0	16µM	0	0
CCOC(=O)c1ccc(-n2c(CN3CCN(CC)CC3)nc3ccc([N+](=O)[O-])cc3c2=O)cc1	0	0	0	-	0	?
CCCC(=O)c1ccc(N2CCCC2)c(F)c1	0	0	0[10 µM]	22.4µM	0	?
O=C(NCc1ccco1)c1ccc(Cl)c(S(=O)(=O)N2CCc3ccccc32)c1	0	0	0[1.9 µM]	0	0	0
CC(C)(C)Cc1nnc(NC(=O)CN2C(=O)c3ccccc3C2=O)s1	0	0[9.22 µM]	0[10 µM]	-	0	22µM
O=C(/C=C/c1ccco1)NC1CCCC1	0	0	0	-	0	22µM
COC(=O)/C(C#N)=C/c1c(-c2ccccc2)nc2n1CCS2	?	0[9.22 µM]	0[10 µM]	-	?	1.4µM
O=[N+]([O-])c1ccc(COc2ncnc3ccccc23)cc1	0	0	0	-	0	0
NC(=O)COC(=O)CNC(=O)c1sc2ccccc2c1Cl	0	0	0[10 µM]	-	0	22µM
CCC(SC1=NCCS1)C(=O)Nc1ccc(S(N)(=O)=O)cc1 (stereo not drawn)	0	0	-	0	0	0
Cc1ccc(NC(=S)NCCC(c2ccccc2)c2ccccc2)c(C)c1	0	13µM	0[10 µM]	0	0	?
Cn1cccc1Cc1nnc(SCC(=O)Nc2ccccc2F)n1CCc1ccccc1	0	0	0[10 µM]	0	0	25µM
Cc1cccc(OCC(=O)Nc2cccc(C(=O)Nc3ccccc3C(=O)O)c2)c1	0	0	0[10 µM]	?	0	5.6µM
COc1ccc(CNC(=O)CCCc2ccccc2)cc1	0	0	0[10 µM]	0	0	1.1µM
O=C(Nc1nc2ccccc2s1)c1ccc(OCC2CCCO2)cc1 (stereo not drawn)	0	32µM	0[10 µM]	-	?	?
Cc1noc(C)c1-c1nc(CS(=O)(=O)c2ccccc2)no1	0	0[9.22 µM]	0[10 µM]	-	0	?
CCOC(=O)c1ccc(N=C2NC(=O)CS2)cc1	0	0	0	13µM	0	?
CNC(=S)Nc1ccc2nc(C)oc2c1	0	0	0[10 µM]	-	0	?
Cc1cc(-n2c(C)cc(C(=S)N3CCOCC3)c2C)ccc1Br	0	0	0[10 µM]	10µM	0	11µM
CCC(=O)O[C@@]1(C(=O)CCl)[C@@H](C)C[C@@H]2[C@H]3CCC4=CC(=O)C=C[C@@]4(C)[C@]3(F)[C@@H](O)C[C@@]21C	0	-	0	0	0	0
CC(C)(C)NC(=O)CN(C(=O)C1CSC(=O)C1)c1ccccc1F (stereo not drawn)	0	0	0	-	0	0
N=c1c2c(n(Cc3ccccc3)c3c1CCC3)CCC2	0	8.9µM	0	0	0	0
COc1ccc(S(=O)(=O)N2CCC(C(=O)N3CCCC3)CC2)cc1	0	0	0	0	0	0
O=C(/C=C(\O)c1ccccc1)c1ccccc1O	0	-	0	20µM	?	0
SMILES	CBFb RUNX1 block	HTT aggregate	HTT ATP protect	HPGD inh	KDM4E inh	ALDH1A1 inh
COc1ccc(-n2c(Cc3cccn3C)nnc2SCC(=O)Nc2ccc(Cl)cc2)cc1	0	0	0	0	0	4µM
Cc1c(C)n(CC(O)CN2C(=O)c3ccccc3S2(=O)=O)c2ccccc12 (stereo not drawn)	0	0	0	20µM	0	14µM
COc1ccc2nc(SCc3nc(N)nc(Nc4ccccc4)n3)[nH]c2c1	0	0	0	0	0	7.94µM
COC1(C#CC2C=CC(OC(C)=O)C(COC(C)=O)O2)CCCCC1 (stereo not drawn)	0[13.1 µM]	-	0[10 µM]	-	-	?
O=C(/C(=C/O)N=Nc1ccccc1)c1ccncc1	0	0	?	0	0	1.26µM
CC(CN1CC(=O)NC(=O)C1)N1CC(=O)NC(=O)C1 (stereo not drawn)	-	0	0	-	-	-
NS(=O)(=O)c1ccc(NC(=O)/C=C/c2ccco2)cc1	0	0	-	-	?	24µM
Cc1sc2nc(SCC(=O)NCc3ccco3)n(-c3ccccc3)c(=O)c2c1C	0	0	0	0	?	0
CCCCOc1ccc(C(=O)N/C(=C/c2cccc([N+](=O)[O-])c2)C(=O)O)cc1	0	0[9.22 µM]	0	-	0	11.2µM
Cc1ccc(NC(=O)Cn2cccc2)cc1Cl	0	0	0[10 µM]	16µM	0	11µM
CCc1nc2c(sc3nc4c(cc32)COC(C)(C)C4)c(=O)n1Cc1ccco1	0	0	0	0	?	2.5µM
Cc1nc2ccccc2nc1OCc1cccc([N+](=O)[O-])c1	0	0	0[10 µM]	-	0	0
Cc1ccc(C(=O)n2c(=S)nc3ccccn32)cc1	0	0	0[10 µM]	31.6µM	0	22.4µM
Cc1ccc(C(=O)N/N=C/c2ccc(N3CCOCC3)cc2)c(C)c1	0	0	0	-	?	0
O=C(CCSCc1ccc(Cl)cc1)NC1CCCC1	0	0	0[10 µM]	17.8µM	0	0
COCCNC(=O)c1ccc2c(c1)NC(=O)CS2	0	0	0	35µM	0	0
COc1ccc(CCNC(=O)C2CCN(S(C)(=O)=O)CC2)cc1	0	0	0	0	0	16µM
O=C(Cn1c(-c2ccccn2)nc2ccccc21)N/N=C/c1cccnc1	0	0[9.22 µM]	0[10 µM]	-	?	-
Cc1cc(Nc2ccccc2)n(-c2cccc(Cl)c2)n1	0	?	0	28µM	0	?
O=C1COc2ccc(C(=O)C[n+]3cccc(O)c3)cc2N1	0	0[9.22 µM]	0[10 µM]	-	0	20µM
CCCCC(C)(O)C/C=C/[C@H]1[C@H](O)CC(=O)[C@@H]1CCCCCCC(=O)O (stereo partly drawn)	0	-	0	0	0	0
C=CCNC(=O)/C(=C/c1cn(-c2ccccc2)nc1-c1cccc([N+](=O)[O-])c1)NC(=O)c1ccccc1	0	0	0[10 µM]	-	0	1µM
O=C(Nc1ccc(CN2CCOCC2)cc1)c1ccc(-c2cccc(Cl)c2)o1	0	0	0	?	0	?
CN1CCN(Cc2c(O)ccc3cc(Br)ccc23)CC1	0	0	0	-	?	25µM
CC(=O)OCCCNc1cc(Sc2nc3ccccc3s2)c2nonc2c1[N+](=O)[O-]	0	0	0[10 µM]	2.5µM	0	11µM
O=C(CSc1nnc(Cc2cccs2)n1-c1ccccc1)Nc1ccc2c(c1)OCCO2	0	0	0	0	0	7.9µM
CC(=O)Nc1cccc(C(=O)N/N=C/c2ccccc2F)c1	0	0	0[10 µM]	35.5µM	0	0
O=C1CN(C(=O)c2ccccc2F)c2ccccc2N1	0	?	0	0	0	0
Cc1sc2ncnc(N/N=C/c3ccccc3O)c2c1C	-	2.5µM	0[10 µM]	0	25µM	0

Source: PubChem
